# Results taken from the supplement of paper PMC8728848.
# This excerpt belongs to a sample that is enriched for the strongest signals.
# B1: Siglec-9 (Homo sapiens), Q9Y336 (protein)
# chain: MLLLLLPLLWGRERAEGQTSKLLTMQSSVTVQEGLCVHVPCSFSYPSHGWIYPGPVVHGYWFREGANTDQDAPVATNNPARAVWEETRDRFHLLGDPHTKNCTLSIRDARRSDAGRYFFRMEKGSIKWNYKHHRLSVNVTALTHRPNILIPGTLESGCPQNLTCSVPWACEQGTPPMISWIGTSVSPLDPSTTRSSVLTLIPQPQDHGTSLTCQVTFPGASVTTNKTVHLNVSYPPQNLTMTVFQGDGTVSTVLGNGSSLSLPEGQSLRLVCAVDAVDSNPPARLSLSWRGLTLCPSQPSNPGVLELPWVHLRDAAEFTCRAQNPLGSQQVYLNVSLQSKATSGVTQGVVGGAGATALVFLSFCVIFVVVRSCRKKSARPAAGVGDTGIEDANAVRGSASQGPLTEPWAEDSPPDQPPPASARSSVGEGELQYASLSFQMVKPWDSRGQEATDTEYSEIKIHR
# What was measured:
# Test in all cases: glycan array binding signal (z-score within array); higher = stronger binding
# Conditions in all cases: glycan notation: IUPAC condensed, linker removed
# [1] = target: Neu5Ac(a2-3)Gal(b1-3)]Neu5Ac(a2-3)Gal(b1-4)]GlcNAc
# Procedure, shortened: (§1)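 Columns mapping to the same glycan were averaged after glycan names were converted to IUPAC-condensed notation. The data come from 3228 arrays in the Consortium for Functional Glycomics database, limited to those with an available protein sequence. Binding is reported as a within-array Z-score averaged across arrays of one protein sequence and across linkers.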
# Neu5Ac(a2-3)Gal(b1-4)Glc = target: Neu5Ac(a2-3)Gal(b1-4)Glc
# Procedure, shortened: as §1
# [2] = target: Neu5Ac(a2-3)Gal(b1-4)GlcNAc(b1-3)Gal(b1-4)GlcNAc(b1-3)[Neu5Ac(a2-3)Gal(b1-4)GlcNAc(b1-3)Gal(b1-4)GlcNAc(b1-6)]GalNAc
# Procedure, shortened: as §1
# [3] = target: Neu5Ac(a2-3)Gal(b1-4)GlcNAc6S
# Procedure, shortened: as §1
# [4] = target: Neu5Ac(a2-3)Gal(b1-4)[Fuc(a1-3)]GlcNAc
# Procedure, shortened: as §1
# [5] = target: Neu5Ac(a2-3)Gal(b1-4)[Fuc(a1-3)]GlcNAc(b1-2)Man
# Procedure, shortened: as §1
# [6] = target: Neu5Ac(a2-3)Gal(b1-4)[Fuc(a1-3)]GlcNAc6S
# Procedure, shortened: as §1
# [7] = target: Neu5Ac(a2-6)Gal(b1-4)GlcNAc(b1-3)Gal(b1-4)GlcNAc(b1-3)Gal(b1-4)GlcNAc(b1-2)Man(a1-3)[Neu5Ac(a2-6)Gal(b1-4)GlcNAc(b1-3)Gal(b1-4)GlcNAc(b1-3)Gal(b1-4)GlcNAc(b1-2)Man(a1-6)]GalNAc
# Procedure, shortened: as §1
# [8] = target: Neu5Ac(a2-6)Gal(b1-4)GlcNAc6S
# Procedure, shortened: as §1
# [9] = target: Neu5Ac(a2-8)Neu5Ac(a2-3)Gal(b1-4)GlcNAc
# Procedure, shortened: as §1
# [10] = target: Neu5Ac(a2-8)Neu5Ac(a2-3)[Gal(b1-3)GalNAc(b1-4)]Gal(b1-4)Glc
# Procedure, shortened: as §1
# [11] = target: Neu5Gc(a2-3)Gal(b1-3)GlcNAc
# Procedure, shortened: as §1
# [12] = target: Neu5Gc(a2-3)Gal(b1-4)[Fuc(a1-3)]GlcNAc
# Procedure, shortened: as §1
# [13] = target: Neu5Gc(a2-8)Neu5Gc(a2-3)Gal(b1-4)GlcNAc(b1-3)Gal(b1-4)GlcNAc
# Procedure, shortened: as §1
binder,measurement,setting,value
B1,glycan array binding signal (z-score),[1],1.76
same,glycan array binding signal (z-score),Neu5Ac(a2-3)Gal(b1-4)Glc,1.09
same,glycan array binding signal (z-score),[2],-0.187
same,glycan array binding signal (z-score),[3],2.21
same,glycan array binding signal (z-score),[4],1.14
same,glycan array binding signal (z-score),[5],14.8
same,glycan array binding signal (z-score),[6],16.8
same,glycan array binding signal (z-score),[7],0.878
same,glycan array binding signal (z-score),[8],1.58
same,glycan array binding signal (z-score),[9],-0.259
same,glycan array binding signal (z-score),[10],-0.214
same,glycan array binding signal (z-score),[11],-0.028
same,glycan array binding signal (z-score),[12],0.005
same,glycan array binding signal (z-score),[13],-0.178
